The whole screen tested about 190,000 compounds, of which about 930 (0.49%) were called active. This is one part of the list. Measured potencies and affinities stand elsewhere. A number with no mark means an inactive call.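 Rule for the calls: active = z-score of insulin promoter reporter brightness in nuclei below -3 at 5 µM, with at least 500 cells counted; inconclusive = wells with under 500 cells, flagged as toxic or sparse; inactive = the rest.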

The assay can be described thus: insulin promoter down-regulators in MIN6 cells, imaging, high-content screening, mouse beta cells (AID 1628). Conditions: MIN6 insulin promoter GFP reporter, at 5 µM, hits give low values.
Turning to `CC1(C)Cc2c(ccc3ccccc23)C(c2cc3ccccc3oc2=O)=N1`, the z-score was 4.19. The result for `Cc1cc(N2CCC(C(=O)N3CCN(c4cccc(C)c4C)CC3)CC2)n2ncnc2n1` reads -4.36 (active); that for `N#C/C(=C\c1ccc(N2CCOCC2)o1)c1ccccc1`, 4.39. The result for `C=CCn1c(SCC(=O)Nc2nccs2)nnc1-c1cc2cccc(OC)c2o1` reads -3.45 (active). On to `CC(C)Sc1nc(SCC(=O)NCc2ccco2)c2c3c(sc2n1)COC(C)(C)C3`, for which the z-score is -3.28 (active). The result for `O=C(CSc1nc(Cc2ccccc2)nc2ccccc12)Nc1nc2c(s1)CCCC2` reads -3.54 (active); that for `CC(=O)Oc1ccc2c(=O)c(-c3ccccc3)c(C)oc2c1`, -0.21; that for `CC(=O)NC(c1ccc(Cl)cc1)c1c(O)ccc2ccc(O)cc12` (configuration not stated), 10.6. The result for `Cc1cc(-c2nc3ncccc3o2)ccc1N` reads 1.34; that for `CCc1ccc(NC(=S)Nc2ccc3cn[nH]c3c2)cc1`, -5.26 (active); that for `Cc1ccc(-c2cc(-c3ccco3)c3c(N)c(C(=O)NN)oc3n2)cc1`, 3.03. The result for `COCCCn1cc(C(=O)c2cc(Br)ccc2O)cc(C#N)c1=O` reads 2.45; that for `COc1ccc(S(=O)(=O)N(CCCN2CCCC2=O)Cc2cc3c(C)ccc(C)c3[nH]c2=O)cc1`, -4.34 (active). Consider `CC(OC(=O)c1ccc2ncsc2c1)C(=O)Nc1ncc(Cl)cc1Cl` (configuration not stated), for which the z-score is -5.12 (active). To `CCSc1nc2c(c(=O)[nH]c(=O)n2C)n1C` belongs -1.45.

On to `CCn1cc(C(=O)O)c(=O)c2cnc(N3CCN(C(=O)Nc4cccc5ccccc45)CC3)nc21`, for which the z-score is -5.9 (active). To `CCn1c(CN2CCCCCC2=O)nnc1SCc1cnc(-c2ccccc2)s1` belongs -3.13 (active); to `COc1cc(/C=C(\C#N)c2nc3ccccc3o2)ccc1O`, 4.56; to `O=C(c1cc([N+](=O)[O-])ccc1N1CCCC1)N1CCCC1`, 3.06.

Take `COC1OC(CO)C(O)C(O)C1O` (configuration not stated): the z-score is -0.58. The result for `Cc1cc2nc3c(=O)n(C4CCCCC4)c(=O)[nH]c3nc2cc1N` reads 7.94; that for `COc1cccc(/C=N/NC(=O)c2c(C)nc3ccc(Br)cn23)c1O`, -4.47 (active); that for `Nc1c(C(=O)Nc2nccs2)sc2nc(-c3cccs3)cc(C(F)(F)F)c12`, 5.95. Regarding `CC(C)c1nc2oc3c(N4CCN(C)CC4)ncnc3c2c2c1CCC2`, the z-score is -3.12 (active). The result for `CSc1nc2ccc(S(N)(=O)=O)cc2s1` reads -4.36 (active); that for `Cn1ncc2c1ncn1nc(CCc3ccccc3)nc21`, 3.58. The result for `COC(=O)c1cc(CSc2nc3ccc(C)cc3[nH]2)oc1C` reads -3.9 (active); that for `c1ccc(CCn2nnnc2C(c2cccs2)N2CCN(Cc3ccc4c(c3)OCO4)CC2)cc1` (configuration not stated), -4.21 (active). The result for `COc1ccccc1-n1c(N)cc(=O)nc1SCC(=O)Nc1cc(C)on1` reads 2.37; that for `CCN(CC)c1ccc(/C=C/c2cc(-c3ccccc3)c3ccccc3n2)cc1`, 15.3.

With `Clc1ccc(C[n+]2cc(-c3ccccc3)n3c2CCCCC3)c(Cl)c1`, the z-score is -5.27 (active). The result for `O=c1oc2cc(O)ccc2cc1-c1nc2c(s1)CCc1ccccc1-2` reads 13.6.

In the case of `O=c1[nH]c(/C=C/c2ccccc2OC(F)F)nc2c1cnn2-c1ccccc1`, the z-score is 3.2. The result for `O=C(N/N=C\c1cn(-c2ccccc2)nc1-c1ccccc1)c1ccc(Br)o1` reads 3.24; that for `C=CCn1c(/N=C/c2ccc3c(c2)OCO3)nc2ccccc21`, 0.8; that for `COc1ccc(-n2c(SCC(=O)Nc3cccc4ccccc34)nc(O)cc2=O)cc1`, -6.42 (active).

With `CCOc1ccc2[nH]c(=O)c(CN(Cc3ccco3)C(CC)c3nnnn3Cc3ccccc3)cc2c1` (configuration not stated), the z-score was -2.78. The result for `O=C1c2cccc3c(N4CCCCC4)ccc(c23)C(=O)N1c1ccc(O)cc1` reads 6.1; that for `Cc1ccccc1CN(c1ccc(C(=O)NCC2CCCO2)cc1)S(C)(=O)=O` (configuration not stated), -4.88 (active); that for `CCN1/C(=C/c2cc[n+](CCCS(=O)(=O)[O-])c3ccccc23)Sc2ccccc21`, 6.08. Consider `CN(C)c1ccc(/C=C2\CCC/C(=C\c3ccccc3)C2=O)cc1`, for which the z-score was 3.4. To `CCCCCCCCCCCC(=O)c1c(O)cccc1O` belongs -0.04. To `CC(=O)c1c(C)[nH]c(C(=O)OCC(=O)Nc2ccc(Cl)cc2[N+](=O)[O-])c1C` belongs -3.98 (active). As for `COc1ccc(NC(=O)CSc2nnnn2C)c([N+](=O)[O-])c1`, the z-score was 0.83. For the molecule `CC1(C)CC(N2CCCC2)=CC(=[N+]2CCCCCC2)C1`, the z-score was -4.54 (active). To `N#Cc1c(C(F)(F)F)cc(-c2ccccc2)nc1SCc1nc(N)nc(N2CCOCC2)n1` belongs 15.4; to `O=C(/C=C/c1cn(CC(O)CN2CCCCC2)c2ccccc12)c1cccs1` (configuration not stated), 4.58. On to `C/C(=N\Nc1ccc([N+](=O)[O-])cc1)c1cc2ccccc2o1`, for which the z-score is 5.52.

Consider `CCN1CC=C2C(C#N)=C(N)C(C#N)(C#N)C(c3cc(Cl)ccc3Cl)C2C1` (configuration not stated), for which the z-score was 15.3. The result for `NC(=S)n1[nH]c(-c2ccc([N+](=O)[O-])cc2)c(N=Nc2cccc(Cl)c2)c1=O` reads -3.23 (active); that for `CC(C)(O)C(O)COc1c2ccoc2cc2oc(=O)ccc12` (configuration not stated), -0.51; that for `O=[N+]([O-])c1ccc(N/N=C/c2sc(N3CCOCC3)nc2-c2ccccc2)c(S(=O)(=O)Nc2ccccc2Cl)c1`, 13.1.

As to `O=C(c1ccc2c(c1)OCO2)N1CCCC1`, the z-score was 8.93. The result for `CN(C)N(C)C(=O)C(O)(c1ccccc1)c1ccccc1` reads -3.03 (active); that for `Cc1cc(C)n(-c2ccc(OCC(=O)O)nn2)n1`, 3.33; that for `Cc1ccc(/C=C/C(=O)O)cc1S(=O)(=O)NCCO`, -4.14 (active).

As to `CCN1CCN(C(=O)C2(NC(=O)Nc3cccc(F)c3)CCCCC2)CC1`, the z-score is -4.67 (active). The result for `Cc1ccc(N2C(=O)C3C(C(=O)c4ccccc4)=NN(c4ccccc4)C3C2=O)cc1` (configuration not stated) reads 3.17; that for `CCCn1nc2cc(C(=O)NCc3ccccc3)ccc2c1OCC`, 4.73; that for `CCN(CC)S(=O)(=O)c1cccc(-c2n[nH]c(=S)n2/N=C/c2ccc(C(=O)OC)cc2)c1`, -4.66 (active). Regarding `CCCCN(CC)CCNC(=O)c1cc2c(C)nc3ccccc3c2o1`, the z-score is 0.65.

For the molecule `CC(NC(=O)/C(C#N)=C1\N=C(NC(=O)c2ccco2)c2ccccc21)c1ccccc1` (configuration not stated), the z-score is 3.68.

For the origin of these results see PubChem BioAssay AID1628 (Sanford-Burnham Center for Chemical Genomics, 2009).
